Only some compounds are listed: those with a hit (about 5.2% of all), similar ones and a draw of the others.
PLK1 PBD inh – inhibitors of human PLK1 polo-box domain binding; P53350; Plk1 PBD binding of FITC phosphopeptide, fluorescence polarization; Potency, µM, without a hit: max response, negative = inhibition, hits mostly inhibitors; hit rate 2.8% among 360,000; AID 720504; note: series mostly up to about 57 µM; nearly all actives have a fitted effect of over 65% in size
Target sequence (P53350 whole entry, looked up, the tested form may be a part): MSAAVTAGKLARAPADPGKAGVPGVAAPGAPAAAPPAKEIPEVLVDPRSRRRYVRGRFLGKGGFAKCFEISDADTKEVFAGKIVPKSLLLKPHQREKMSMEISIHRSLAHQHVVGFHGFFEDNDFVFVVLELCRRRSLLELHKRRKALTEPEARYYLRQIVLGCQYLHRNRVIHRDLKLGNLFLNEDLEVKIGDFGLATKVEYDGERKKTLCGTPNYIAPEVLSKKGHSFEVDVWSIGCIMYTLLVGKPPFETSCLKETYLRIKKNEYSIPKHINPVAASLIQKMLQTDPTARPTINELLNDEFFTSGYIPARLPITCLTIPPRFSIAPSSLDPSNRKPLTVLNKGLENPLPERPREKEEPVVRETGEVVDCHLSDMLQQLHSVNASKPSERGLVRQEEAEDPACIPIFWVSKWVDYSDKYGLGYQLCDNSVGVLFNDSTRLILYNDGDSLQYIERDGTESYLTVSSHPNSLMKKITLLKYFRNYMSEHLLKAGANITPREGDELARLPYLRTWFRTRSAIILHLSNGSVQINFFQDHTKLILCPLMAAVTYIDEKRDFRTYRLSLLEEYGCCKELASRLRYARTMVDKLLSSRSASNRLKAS
TrxR1 inh – inhibitors of rat thioredoxin reductase 1 | Potency, µM (doses to about 114 µM), for the others: top-dose activity change, negative = inhibition, actives largely listed as inhibitors | hit rate 1% among 390,000 | recombinant rTrxR1, NADPH fluorescence consumption, selenite substrate; note: nearly all actives have a fitted effect of over 65% in size
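Rat TrxR1 (90 nM in the dispensed reagent) was pre-reduced with 400 uM NADPH for 5 min at room temperature, then incubated with compound for 15 min. After 400 uM selenite was added, NADPH fluorescence (Ex 340/Em 450 nm) was followed for 8 min.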
IDH1 R132H inh – inhibitors of human mutant IDH1 R132H | O75874 | IDH1-R132H enzyme, NADPH consumption, diaphorase/resazurin fluorescence | Potency, µM (titrated, usually from 76.6 µM), inactives show at the highest dose activity change, negative = inhibition, usual class: inhibitors | hit rate 0.093% among 390,000; note: nearly all actives have a fitted effect of over 65% in size
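IDH1-R132H (0.5 ug/mL) preincubated 30 min with compound, then NADPH (0.016 mM) and alpha-KG (2 mM) added; 80 min at RT, pH 7.5. Remaining NADPH coupled via diaphorase/resazurin to fluorescence (540/590 nm); concentration-response curves normalized to no-enzyme control.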
Sfp PPTase inh – Sfp phosphopantetheinyl transferase inhibition | Q9F4F7 | AID 1490 | Potency, µM, for the others: largest response in the series, negative = inhibition, usual class: inhibitors | hit rate 3.5% among 310,000 | Biochemical Sfp PPTase activity, qHTS;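 note: the enzyme is Sfp with the accession as filed and its product quenches rhodamine fluorescence; 0% = enzyme reaction without inhibitor and -100% = no enzyme wells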
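Fluorescence-quenching assay with 15 nM Sfp, 5 uM rhodamine-CoA and 12.5 uM BHQ-2-labelled ybbR peptide in pH 7.6 Hepes/MgCl2 buffer. Enzyme was pre-incubated with compound for 15 min at room temperature. Rate was taken from the 30-min fluorescence change (525/598 nm).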
TrxR1 substrate – rat thioredoxin reductase 1 substrate activity. O89049. purified TrxR1 substrate turnover, NADPH consumption readout. Potency, µM (titrated, usually from 114 µM), for the others: top-dose activity change, negative = substrate turnover. hit rate 0.01% among 390,000. AID 588456; note: nearly all actives have a fitted effect of over 50% in size
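Rat TrxR1, dispensed at 90 nM, was prereduced with 400 uM NADPH (final) for 5 min at ~22 deg C, then incubated with compound 15 min before 400 uM selenite. A first-read NADPH fluorescence drop versus no-compound background flagged substrates.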
VDR inh – blocks the human vitamin D receptor | P11473 | VDR-SRC2-3 peptide fluorescence polarization, 2 h | Potency, µM, for inactives: max response, negative = inhibition, actives largely listed as inhibitors | hit rate 0.93% among 400,000
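FP read-out; VDR + SRC2-3 coactivator peptide; 23 nl compound by pintool; 2 h RT incubation; reagents held at 4 deg C, protected from light.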
Active calls of the source: *; ? = inconclusive; / = no result given; [ ] = another dose, or the depositor's remark. Calls come from the whole dose curve; as a rule, active = well fitted curve in the direction sought with a large enough effect; inconclusive = small, poorly fitted or top-dose-only effect, or another doubt; inactive = no such curve, though single readings can be large; an effect the other way counts as inactive or inconclusive. Unless noted, % is set by controls: 0 for no effect and ±100 for the full control effect; potency is the fitted concentration of half-maximal effect.

SMILES	PLK1 PBD inh	TrxR1 inh	IDH1 R132H inh	Sfp PPTase inh	TrxR1 substrate	VDR inh
S=C(NCCCN1CCOCC1)N1CCN(c2nc(-c3ccc(Cl)cc3)cs2)CC1	-16.7%	10.6%	9.8%	21.4%	2.3%	-10.3%
Cc1ccc(S(=O)(=O)N2CCN(c3nc(Nc4ccccc4O)nc4ccccc34)CC2)cc1	/	12.6%	/	/	1.9%	/
N#C/C(=C\c1ccc[nH]1)C(=O)c1ccccc1	-10.1%	7.9%	0.5%	9.8%	2.9%	16.3%
COc1cc(C)c(S(=O)(=O)Nc2cccc(-c3ccc(N4CCCC4)nn3)c2)cc1C	/	13.7%[57.1 µM]	-19.7%	/	3.2%[57.1 µM]	16.1%
Cc1ccc(Cl)cc1NC(=O)c1oc2ccc(S(=O)(=O)N3CCC4(CC3)OCCO4)cc2c1C	/	11.8%[57.1 µM]	-7.8%	/	6.3%[57.1 µM]	18.5%
CC(=O)C1=C(C)NC(SCC(=O)c2ccc(Cl)cc2)=C(C#N)C1CC(C)C (stereo not drawn)	-26.1%	-24.5%	4.9%	12.6µM*	-6.1%	-13.5%
NC(=O)N/N=C/c1ccc(N2CCOCC2)s1	11.6%	-32.9%	-0.2%	79.4µM*	-3.2%	-15.9%
O=C(Cn1ccn(-c2cccc(Cl)c2)c(=O)c1=O)NCCc1ccccc1	/	-25.6%[11.4 µM]	11.4%	/	-3.6%	-10.5%
S=C(NCc1ccccc1)NCc1ccco1	?	?	5.1%	-5.6%	-1.5%	-18.6%
CN(C)C1C(=O)C(C(N)=O)C(=O)C2(O)C(=O)C3C(=O)c4c(O)ccc(Cl)c4C(O)C3CC12 (stereo not drawn)	/	/	/	-9.5%	/	1.0%
CCc1cc(C(=O)N(C)CC(=O)N(CC(C)C)c2c(N)n(CC(C)C)c(=O)[nH]c2=O)sc1C	-4.6%	-8.6%	3.1%	10.6%	-2.8%	15.2%
CC(C)C[C@H](NC(=O)OC(C)(C)C)c1nnc(SCc2ccccc2)o1	-13.4%	12.0%	9.6%	9.9%	-7.3%	-4.4%
CN1C(=O)NC2(O)C(=O)c3ccccc3C12O (stereo not drawn)	2.67µM*	-12.1%	-3.2%	6.3%	12.8%[57.1 µM]	?
Cc1cccc(-c2nc(=S)c3c(n2Cc2ccco2)CCCC3)c1	?	?	0.1%	20µM*	3.4%	4.8%
COc1cc(OC)cc(C(=O)NCc2n[nH]c(=S)n2-c2ccccc2)c1	-7.4%	-18.1%	6.8%	89.1µM*	7.6%	3.2%
O=C(CN1C(=O)NC2(CCCC2)C1=O)Oc1ccc2ccc(=O)oc2c1	-12.1%	79.4µM*	6.2%	/	854.7%	-21.1%
CC(NC(=O)c1ccc2c(=O)n3c(nc2c1)CCCCC3)c1ccccc1 (stereo not drawn)	-4.2%	14.9%[57.1 µM]	-2.3%	/	7.4%[57.1 µM]	-7.8%
CCOc1ccccc1N1C(=O)c2ccccc2N/C1=C\N1CCN(C(=O)c2ccco2)CC1	/	-20.7%	/	/	2.7%	-11.0%
CCc1ccc(C(=O)CSC2=C(C#N)C(c3ccco3)C(C(C)=O)=C(C)N2)cc1 (stereo not drawn)	/	?	/	56.2µM*	-2.4%	-20.5%
C=CCn1cccc(C(=O)Nc2ccc(OCC)cc2)c1=O	23.8µM*	7.9%[57.1 µM]	-1.1%	6.6%	1.1%[57.1 µM]	-12.4%
COc1cc(/C=C2\SC(=O)N(Cc3ccc(Cl)cc3)C2=O)cc([N+](=O)[O-])c1O	23.8µM*	-44.3%	13.1%	-19.2%	-13.7%	-3.3%
CC(=O)NC(=S)Nc1ccc(NC(=S)NC(=O)c2cccs2)cc1	-12.3%	38.0%	2.8%	7.2%	3.7%	-7.6%
CNCc1cc(C)n(-c2cc(S(=O)(=O)N3CCOCC3)ccc2N2CCCC2)c1C	-19.7%	/	-1.0%	/	/	/
CCCn1c(C)cc(/C=C(\C#N)C(=O)O)c1C	-12.7%	-11.6%	-11.7%	22.3%	-14.9%	-1.8%
CN(C)/C=N/c1cc(=O)[nH]c(=O)n1CC1CC1	-5.8%	17.4%[57.1 µM]	-4.2%	22.7%	4.8%[57.1 µM]	-2.5%
CCN(CC)CCN(C(=O)c1ccco1)c1nc2c(C)cccc2s1	/	-3.3%	3.9%	/	-9.8%	18.3%
COCCN(C(=S)Nc1c(C)cc(C)cc1C)C(C)c1cccnc1 (stereo not drawn)	5.97µM*	-7.9%	-1.5%	11.2µM*	-4.8%	44.7µM*
COC(=O)CNc1n[nH]c(=S)[nH]c1=O	-11.9%	8.8%[57.1 µM]	11.5%	50.1µM*	-15.6%	-0.7%

Compound activity from PubChem.
